Source: PubChem
In the library only some 7.2% were active in any assay of this set; here they are far more common.
NIH3T3 tox: NIH 3T3 cell cytotoxicity; NIH 3T3 viability, CellTiter-Glo ATP luminescence, 48-72 h; Potency, µM (highest dose often 96.7 µM), inactives show at the top dose activity change, negative = cytotoxicity, hits mostly inhibitors; 94,000 tested, 4.3% active; also: % is scaled to controls: 0 for no effect and ±100 for the full control effect; nearly all actives have a fitted effect of over 55% in size
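Cells were seeded at 400 per well, treated with pin-transferred compound, and kept 48 or 72 hr at 37 °C before CellTiter-Glo addition and luminescence imaging of cellular ATP.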
SNCA expr inhib: SNCA gene expression inhibition. HEK-293 SNCA-luciferase knock-in, luminescence, 24 h. Potency, µM (highest dose often 57.2 µM), without a hit: at the top dose activity change, negative = inhibition, most hits filed as inhibitors. 140,000 tested, 0.17% active. AID 1671194;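 also: plate controls were DMSO cells for no effect and cell-free wells for full effect; nearly all actives have a fitted effect of over 45% in size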
HEK cytotox: HEK 293 cell cytotoxicity; HEK 293 viability, ATP luminescence (CellTiter-Glo), 48-72 h; Potency, µM (top dose mostly 115 µM), for the others: top-dose activity change, negative = cytotoxicity, hits mostly inhibitors; 94,000 tested, 6.6% active; also: % is scaled to controls: 0 for no effect and ±100 for the full control effect; nearly all actives have a fitted effect of over 60% in size
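ATP-coupled CellTiter-Glo luminescence served as viability read-out, recorded 10 min after reagent addition at room temperature. HEK 293 cells, 250 cells/well, had been incubated with pintool-transferred compound for 48 or 72 hr at 37 degree Celsius.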
FLuc inh: inhibitors of firefly (Photinus pyralis) luciferase. P08659. purified P. pyralis luciferase, luminescence, biochemical. Potency, µM (highest dose often 115 µM), usual class: inhibitors. 76,000 tested, 2.5% active. AID 1347043; also: % is scaled to controls: 0 for no effect and ±100 for the full control effect; nearly all actives have a fitted effect of over 65% in size
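FLuc 10nM, D-luciferin 10uM, ATP 10uM, Mg acetate 10mM, Tris acetate pH 7.5, Tween/BSA; cpd qHTS; enzyme added last; CCD luminescence.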
NPR1 antag: blocks ANP-stimulated signaling of human Npr1 receptor; 76,000 tested, 1.6% active; P16066; Potency, µM (series often up to 46.3 µM), inactives show top-dose activity change, negative = inhibition, actives largely listed as inhibitors; HEK293 hNpr1 GloSensor cGMP, ANP-stimulated luminescence; calls by dose curve; also: % is scaled to controls: 0 for no effect and ±100 for the full control effect; nearly all actives have a fitted effect of over 60% in size
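HEK293 cells stably expressing human Npr1 and cGMP GloSensor pGS-40F, loaded 2 h with 2% GloSensor reagent, given compound 30 min at room temperature. Luminescence read before and 20 min after 0.1 nM hNppA.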
HEK293 viab: counter-screen for SNCA expression inhibitors: cell viability. HEK-293-SNCA-luc viability, GF-AFC fluorescence, 24 h. Potency, µM (doses to about 57.1 µM), for inactives: top-dose activity change, negative = cytotoxicity, actives largely listed as cytotoxic. 150,000 tested, 0.12% active. AID 1671193;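 also: 0% = DMSO-treated cells and -100% = medium-only wells without cells; nearly all actives have a fitted effect of over 30% in size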
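Cytotoxicity counterscreen: after 24 h compound treatment of genome-edited SNCA-luciferase HEK-293 cells, live-cell protease substrate GF-AFC read by fluorescence after 30 min; activity scaled between DMSO (0%) and medium-only (-100%), curves Hill-fitted.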
NPR1 antag cnf: hNpr1 antagonism, confirmation assay. shares compounds with NPR1 antag. HEK293 hNpr1 cGMP GloSensor luminescence, ANP-stimulated. Potency, µM (top dose mostly 57.6 µM), for the others: at the highest dose activity change, negative = inhibition, most hits filed as inhibitors. 1,400 tested, 76% active. AID 1347044; calls by dose curve; also: nearly all actives have a fitted effect of over 70% in size
NPR2 antag: hNpr2 antagonism, selectivity versus Npr1; shares compounds with NPR1 antag; HEK293 hNpr2 GloSensor cGMP luminescence, CNP-stimulated; Potency, µM (top dose mostly 57.6 µM), for the others: at the highest dose activity change, negative = inhibition, usual class: inhibitors; 1,400 tested, 67% active; AID 1347046; calls by dose curve; also: nearly all actives have a fitted effect of over 70% in size
FLuc inh counter: inhibits firefly luciferase, false Npr1 antagonist flag; shares compounds with NPR1 antag; purified FLuc enzyme, luminescence, Km substrate; Potency, µM (titrated, usually from 57.6 µM), for inactives: at the highest dose activity change, negative = inhibition, most hits filed as inhibitors; 1,400 tested, 0.7% active; AID 1347047; also: series mostly up to about 58 µM; 0% is about no effect
GloSensor ctrl: counter-screen for Npr1 antagonists: GloSensor control cell line; shares compounds with NPR1 antag; HEK293 GloSensor cGMP, SNP-stimulated, luminescence; Potency, µM (top dose mostly 57.6 µM), for inactives: at the highest dose activity change, negative = inhibition, hits mostly inhibitors; 1,400 tested, 69% active; AID 1347051; calls by dose curve; also: % is scaled to controls: 0 for no effect and ±100 for the full control effect; nearly all actives have a fitted effect of over 70% in size
* = called active by the depositor; i = inactive; ? = inconclusive; / = no result given; [ ] = dose if it differs, or a comment. Unless noted, calls follow the shape of the dose curve; as a rule, active = well fitted curve in the direction sought with a large enough effect; inconclusive = small, poorly fitted or top-dose-only effect, or another doubt; inactive = no such curve, though single readings can be large; an effect the other way counts as inactive or inconclusive. Potency is read from the fitted curve at half-maximal effect.

SMILES	NIH3T3 tox	SNCA expr inhib	HEK cytotox	FLuc inh	NPR1 antag	HEK293 viab	NPR1 antag cnf	NPR2 antag	FLuc inh counter	GloSensor ctrl
C=C1C[C@@]23CCC4[C@@](C)(CCC[C@@]4(C)C(=O)OC)C2CC[C@@H]1C3 (some centres not stated)	/	/	/	/	/	5%	/	/	/	/
COc1ccc(C(=O)NC2CCN(c3cn[nH]c(=O)c3)CC2)cc1OC	i	-17%	2%	i	0%	6%	/	/	/	/
COc1ccc(CCC(=O)N2CCC(Cc3nc(-c4ccccc4)no3)CC2)cc1	?	-5%	35µM*	i	10µM*	4%	12µM*	15µM*	2%	12µM*
O=C(NCc1cccs1)c1csc(N2CCN(c3ccccc3F)CC2)n1	?	4%	?	i	-28%	-7%	?	?	-2%	?
Cn1ccnc1C(=O)N1CCC(N2C(=O)C3(CCCC3)C2c2ccccc2)CC1 (configuration not stated)	?	31%	-8%	i	0%	5%[12.5 µM]	/	/	/	/
O=C(NCc1cc(F)ccc1F)c1csc(N2CCN(c3ccccc3F)CC2)n1	?	?	?	i	?	?	27µM*	?	2%	?
O=C(NC1CCCN(Cc2ccc(-c3cncnc3)cc2)C1)c1ccncc1 (configuration not stated)	-22%	-9%	?	/	/	-2%[12.5 µM]	/	/	/	/
COc1cccc(C(=O)N2CCN(c3cc(-c4ccc(Cl)cc4)[nH]n3)CC2)c1OC	?	?	?	i	11µM*	-1%	22µM*	22µM*	4%	17µM*
O=C1COc2ccc(Nc3ccccc3)nc2CN1Cc1ccccc1	?	-28%[87.6 µM]	?	i	-3%[70.6 µM]	-6%[87.6 µM]	/	/	/	/
O=C(Cc1c[nH]c2ccccc12)N1CCC(N2C(=O)C(O)C23CCCCC3)CC1 (configuration not stated)	i	7%	-11%	i	5%	10%	/	/	/	/
CC(C)N1CCN(C2CCN(c3ccc4c(c3)OCO4)CC2)CC1CCO (configuration not stated)	-16%	33%	-11%	i	0%	10%	/	/	/	/
CC1CCCN(C(=O)CN2C(=O)NC3(CCCCC3)C2=O)C1 (configuration not stated)	i	9%	11%	i	-1%	-2%	/	/	/	/
COc1ccc(NC(=O)C2CC(=O)N(c3n[nH]c4ccccc34)C2)c(OC)c1 (configuration not stated)	2%	10%	-29%	i	-1%	2%	/	/	/	/
O=C1NCc2ccccc2CC12CCN(Cc1ccc(F)cc1)C2 (configuration not stated)	4%	-4%	?	/	/	-5%	/	/	/	/
CN(Cc1cnc2ccccc2c1)C(=O)c1ccc(CCC(C)(C)O)cc1	?	-19%	40µM*	i	2.5µM*	-7%	5.4µM*	6.9µM*	3%	3.9µM*
Cc1ccc([S+](=O)([O-])NCCNC(=O)c2ccc(-c3cccc(C(F)(F)F)c3)cc2)cc1	-22%	/	-27%	/	/	/	/	/	/	/
